PubChem BioAssay (NCI)
The panel holds about 83,000 compounds, 20% with a hit somewhere; the sample as a whole holds those more often.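 For each line, cells grew in 96-well plates with the test compound present at a single concentration for 48 hours.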 Activity calls are given as the source filed them. The calls were made as follows: active = growth percent below 10; inactive = the rest.

Columns and labels:
Experiment in all cases: NCI-60 one-dose screen, 48 h (100 = growth as untreated, 0 = no growth, -100 = all killed)
Details in all cases: 10 µM unless noted
NCI-H23 lung = test system: NCI-H23 lung
NCI-H226 lung = test system: NCI-H226 lung
NCI-H322M lung = test system: NCI-H322M lung
HOP-62 NSCLC = test system: HOP-62 NSCLC
NCI-H460 lung = test system: NCI-H460 lung
HOP-92 NSCLC = test system: HOP-92 NSCLC
NCI-H522 lung = test system: NCI-H522 lung
A549/ATCC NSCLC = test system: A549/ATCC NSCLC
786-0 renal = test system: 786-0 renal
COLO 205 colon = test system: COLO 205 colon

Measured: growth

CCOc1cc2ncc(C#N)c(Nc3ccc(OCc4ccccn4)c(Cl)c3)c2cc1NC(=O)/C=C/CN(C)C
inactive: NCI-H23 lung 39.9% | NCI-H226 lung 47.2% | HOP-62 NSCLC 38.6% | HOP-92 NSCLC 39.3% | A549/ATCC NSCLC 22.3% | COLO 205 colon 27.4%
active: NCI-H322M lung 0.942% | NCI-H460 lung -62.2% | NCI-H522 lung 6.98% | 786-0 renal -74.7%

Cc1nc2ccc(-n3ncc(C(=O)c4cc5ccccc5[nH]4)c3N)cc2[nH]1
inactive: NCI-H23 lung 74% | NCI-H226 lung 48.4% | NCI-H322M lung 86.5% | HOP-62 NSCLC 55.9% | HOP-92 NSCLC 74.8% | NCI-H522 lung 36.5% | A549/ATCC NSCLC 36.9% | 786-0 renal 55.2% | COLO 205 colon 38.7%
active: NCI-H460 lung 5.14%

O=C(Nc1ccc(C(=O)Nc2ccc(C3=NCCCN3)cc2)cc1)Nc1ccc(C2=NCCCN2)cc1
inactive: NCI-H23 lung 63% | NCI-H226 lung 67.9% | NCI-H322M lung 84.8% | HOP-62 NSCLC 87.1% | NCI-H460 lung 75% | HOP-92 NSCLC 80.5% | NCI-H522 lung 71.6% | A549/ATCC NSCLC 75.9% | 786-0 renal 96.7% | COLO 205 colon 105%

CCOC(=O)C1=C(C)N=C2Sc3cc(OC(F)(F)F)ccc3N2[C@H]1c1ccccn1
inactive: NCI-H23 lung 48.8% | NCI-H226 lung 57.6% | NCI-H322M lung 50.2% | HOP-62 NSCLC 47.6% | NCI-H460 lung 15.2% | HOP-92 NSCLC 68% | NCI-H522 lung 48.5% | A549/ATCC NSCLC 30.1% | 786-0 renal 59.1% | COLO 205 colon 36.7%

O=C1CC(c2ccc3c(c2)OCO3)c2ncn(-c3ccc(Cl)cc3)c2N1 (stereo not given)
inactive: NCI-H23 lung 41% | NCI-H226 lung 69.8% | NCI-H322M lung 51.9% | HOP-62 NSCLC 60.3% | NCI-H460 lung 14.3% | HOP-92 NSCLC 69.7% | A549/ATCC NSCLC 48.7% | 786-0 renal 38.4% | COLO 205 colon 99.5%
active: NCI-H522 lung -19.2%

COc1ccc2nc3cc(Cl)ccc3c(Nc3ccc(N(C)C)cc3)c2c1
inactive: NCI-H23 lung 91.9% | NCI-H226 lung 83.5% | NCI-H322M lung 109% | HOP-62 NSCLC 89.9% | NCI-H460 lung 70.6% | HOP-92 NSCLC 76.3% | NCI-H522 lung 86.6% | A549/ATCC NSCLC 69.3% | 786-0 renal 96.9% | COLO 205 colon 84.6%

C=CC(=O)N1CCC[C@H](n2c(=O)n(-c3ccc(Oc4ccccc4)cc3)c3c(N)ncnc32)C1
inactive: NCI-H23 lung 92.7% | NCI-H226 lung 79.1% | NCI-H322M lung 19.3% | HOP-62 NSCLC 82.8% | NCI-H460 lung 96.2% | HOP-92 NSCLC 85.7% | NCI-H522 lung 11.3% | A549/ATCC NSCLC 58.3% | 786-0 renal 85.3% | COLO 205 colon 93.1%

C=C1[C@@H](O)C[C@H]2C(C)(C)C[C@H](Cl)C[C@]2(C)[C@H]1C[C@H](O)[C@H]1CC(=O)NC1=O
active: NCI-H23 lung -36.2% | NCI-H226 lung -25.8% | NCI-H322M lung -8.41% | HOP-62 NSCLC -38.4% | NCI-H460 lung -11.5% | HOP-92 NSCLC -13.5% | NCI-H522 lung -36.8% | A549/ATCC NSCLC -14.1% | 786-0 renal -33.2% | COLO 205 colon -62.5%

CC(C)n1c(NCCc2ccc(O)c(O)c2)nc2c1c(=O)n(C)c(=O)n2C
inactive: NCI-H23 lung 87.2% | NCI-H226 lung 90.1% | NCI-H322M lung 95.1% | HOP-62 NSCLC 103% | NCI-H460 lung 100% | HOP-92 NSCLC 83.7% | NCI-H522 lung 85.2% | A549/ATCC NSCLC 92.8% | 786-0 renal 90.4% | COLO 205 colon 103%

C=C1C(=O)O[C@H]2[C@H]1CC/C(C=Nc1c(N)cc(C(F)(F)F)cc1C(F)(F)F)=C\CC[C@@]1(C)O[C@@H]21
active: NCI-H23 lung -29% | NCI-H226 lung -53.1% | NCI-H460 lung -17.9% | HOP-92 NSCLC -39.9% | NCI-H522 lung -55.4% | 786-0 renal -66.5% | COLO 205 colon -59.7%
inactive: NCI-H322M lung 49.3% | HOP-62 NSCLC 21.3% | A549/ATCC NSCLC 11.9%

COc1cc2cc(NCc3ccc(F)cc3)nc(C)c2cc1OC
inactive: NCI-H23 lung 26.5% | NCI-H226 lung 48.5% | NCI-H322M lung 52.5% | HOP-62 NSCLC 54.7% | NCI-H460 lung 26.4% | HOP-92 NSCLC 25.3% | NCI-H522 lung 59.9% | A549/ATCC NSCLC 47.9% | 786-0 renal 32.2% | COLO 205 colon 34.2%

CCC1(/C=N/NC(N)=S)NC(=O)NC1=O (stereo not given)
inactive: NCI-H23 lung 99.2% | NCI-H226 lung 96.6% | NCI-H322M lung 106% | HOP-62 NSCLC 78.8% | NCI-H460 lung 109% | HOP-92 NSCLC 95.5% | NCI-H522 lung 83.2% | A549/ATCC NSCLC 62.5% | 786-0 renal 105% | COLO 205 colon 111%

Cc1cc(Nc2cc(N3CCN(C)CC3)nc(Sc3ccc(NC(=O)C4CC4)cc3)n2)n[nH]1
inactive: NCI-H23 lung 38.2% | NCI-H226 lung 36.3% | NCI-H322M lung 58.8% | HOP-62 NSCLC 18.4% | NCI-H460 lung 14.1% | HOP-92 NSCLC 12.1% | NCI-H522 lung 24.1% | A549/ATCC NSCLC 20.6% | 786-0 renal 48.4%
active: COLO 205 colon -29.3%

Cc1nn(-c2nc3ccccc3[nH]2)c2c1C(c1ccc(OCc3ccc(F)cc3)cc1)CC(=O)N2 (stereo not given)
inactive: NCI-H23 lung 46.9% | NCI-H226 lung 74.5% | NCI-H322M lung 70.4% | HOP-62 NSCLC 69.5% | NCI-H460 lung 48% | HOP-92 NSCLC 72% | NCI-H522 lung 30.5% | A549/ATCC NSCLC 41.8% | 786-0 renal 63.4% | COLO 205 colon 103%
